The values that follow come from PubChem BioAssay (EPA / NIEHS).

Calls of active or inactive are those of the source. The calls were made as follows: active = hit-call score of the fitted dose curve at least 0.9, where 1 is the maximum; inactive = score below 0.9.

Common to all, as to conditions: mRNA level, 48 h; actives raise or lower the signal
Read-out in assay [1]: Cytochrome P450 7A1 (Homo sapiens) (UniProt P22680)
The assay is described as follows: LTEA_HepaRG_CYP7A1: Life Technologies and Expression Analysis (LTEA) Assay for Cytochrome P450 7A1 (CYP7A1) using HepaRG (AID 2283496). In short, it runs like this:
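HepaRG cells plated 48 h, then switched to serum-free induction medium and exposed in duplicate for 48 h to 8-point half-log series from 100 uM in 0.5% DMSO. CYP7A1 mRNA by qRT-PCR (TaqMan), normalized to ACTB/GAPDH/POLR2A; bidirectional fit versus DMSO.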

Read-out in assay [2]: Glutathione S-Transferase (GSTA2), GSTA2 (gene 2939)
The assay is described as follows: LTEA_HepaRG_GSTA2: Life Technologies and Expression Analysis (LTEA) Assay for Glutathione S-Transferase (GSTA2) using HepaRG (AID 2283497). In short, it runs like this: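 Human HepaRG cells, plated 48 h, then exposed in serum-free induction medium for 48 h to eight half-log concentrations up to 100 uM in 0.5% DMSO, duplicate. GSTA2 mRNA by qRT-PCR, normalized to ACTB/GAPDH/POLR2A; bidirectional fit versus DMSO.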

Read-out in assay [3]: Glutamate-cysteine ligase catalytic (GCLC), GCLC (gene 2729)
The assay is described as follows: LTEA_HepaRG_GCLC: Life Technologies and Expression Analysis (LTEA) Assay for Glutamate-cysteine ligase catalytic (GCLC) using HepaRG (AID 2283498). In short, it runs like this: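 Differentiated human HepaRG cells, plated 48 h then switched to serum-free induction medium, were exposed in duplicate for 48 h to 8 half-log concentrations topping at 100 uM in 0.5% DMSO. GCLC mRNA was quantified by qRT-PCR against ACTB, GAPDH and POLR2A.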

Read-out in assay [4]: growth arrest and DNA damage 45 (GADD45G), GADD45G (gene 10912)
The assay is described as follows: LTEA_HepaRG_GADD45G: Life Technologies and Expression Analysis (LTEA) Assay for growth arrest and DNA damage 45 (GADD45G) using HepaRG (AID 2283499). In short, it runs like this:
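Differentiated human HepaRG cells in serum-free induction medium were exposed for 48 h to 8 half-log concentrations up to 100 uM in 0.5% DMSO, in duplicate. GADD45G mRNA was measured by TaqMan qRT-PCR, normalised to ACTB, GAPDH and POLR2A, and fitted bidirectionally against DMSO.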

Read-out in assay [5]: Glutamate-cysteine ligase regulatory (GCLM), GCLM (gene 2730)
The assay is described as follows: LTEA_HepaRG_GCLM: Life Technologies and Expression Analysis (LTEA) Assay for Glutamate-cysteine ligase regulatory (GCLM) using HepaRG (AID 2283500). In short, it runs like this: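 Differentiated HepaRG cells exposed 48 h in serum-free induction medium to eight half-log concentrations up to 100 uM (0.5% DMSO). GCLM mRNA by TaqMan qRT-PCR, normalized to ACTB, GAPDH and POLR2A; bidirectional fit versus DMSO.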

Read-out in assay [6]: Heat shock 70 kDa protein 1 (HSPA1A), gene 3303
The assay is described as follows: LTEA_HepaRG_HSPA1A: Life Technologies and Expression Analysis (LTEA) Assay for Heat shock 70 kDa protein 1 (HSPA1A) using HepaRG (AID 2283502). In short, it runs like this: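 Human HepaRG cells in serum-free induction medium were exposed in duplicate for 48 h to 8 half-log concentrations, highest 100 uM, in 0.5% DMSO. HSPA1A mRNA read by TaqMan qRT-PCR, normalized to ACTB, GAPDH, POLR2A, fitted bidirectionally against DMSO.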

Read-out in assay [7]: Hypoxia-inducible factor 1-alpha (Homo sapiens) (UniProt Q16665)
The assay is described as follows: LTEA_HepaRG_HIF1A: Life Technologies and Expression Analysis (LTEA) Assay for Hypoxia-inducible factor 1 (HIF1A) Trancription factor using HepaRG (AID 2283503). In short, it runs like this: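 Differentiated HepaRG cells in serum-free induction medium exposed 48 h, in duplicate, to 8-point half-log series from 100 uM in 0.5% DMSO. HIF1A mRNA measured by TaqMan qRT-PCR, normalized to ACTB/GAPDH/POLR2A, fitted bidirectionally versus DMSO.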

Read-out in assay [8]: 3-Hydroxy-3-Methylglutaryl-CoA Synthase 2 (HMGCS2), HMGCS2 (gene 3158)
The assay is described as follows: LTEA_HepaRG_HMGCS2: Life Technologies and Expression Analysis (LTEA) Assay for 3-Hydroxy-3-Methylglutaryl-CoA Synthase 2 (HMGCS2) using HepaRG (AID 2283504). In short, it runs like this:
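Differentiated human HepaRG cells were exposed in duplicate for 48 h in serum-free induction medium to eight concentrations (top 100 uM, half-log steps, 0.5% DMSO). HMGCS2 mRNA was quantified by TaqMan qRT-PCR, normalised to ACTB, GAPDH and POLR2A, then fitted bidirectionally against DMSO.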

Read-out in assay [9]: HGF (gene 3082)
The assay is described as follows: LTEA_HepaRG_HGF: Life Technologies and Expression Analysis (LTEA) Assay for Hepatocyte Growth Facto (HGF) using HepaRG (AID 2283505). In short, it runs like this: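 Differentiated human HepaRG cells in serum-free induction medium were exposed in duplicate for 48 h to eight concentrations (top 100 uM, half-log steps, 0.5% DMSO). HGF mRNA was quantified by qRT-PCR, normalized to ACTB, GAPDH and POLR2A.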

Read-out in assay [10]: Insulin Like Growth Factor 1 (IGF1), IGF1 (gene 3479)
The assay is described as follows: LTEA_HepaRG_IGF1: Life Technologies and Expression Analysis (LTEA) Assay for Insulin Like Growth Factor 1 (IGF1) using HepaRG (AID 2283506). In short, it runs like this:
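Differentiated HepaRG cells in serum-free induction medium, exposed 48 h in duplicate to 8 half-log concentrations up to 100 uM in 0.5% DMSO. IGF1 mRNA by Fluidigm qRT-PCR, normalised to ACTB, GAPDH and POLR2A.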

Read-out in assay [11]: Intercellular Adhesion Molecule 1 (ICAM1), ICAM1 (gene 3383)
The assay is described as follows: LTEA_HepaRG_ICAM1: Life Technologies and Expression Analysis (LTEA) Assay for Intercellular Adhesion Molecule 1 (ICAM1) using HepaRG (AID 2283507). In short, it runs like this:
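Differentiated HepaRG cells in serum-free induction medium were exposed in duplicate for 48 h to eight half-log concentrations up to 100 uM in 0.5% DMSO. Transcript levels were measured by qRT-PCR normalized to ACTB, GAPDH and POLR2A; bidirectional fits relative to DMSO.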

Read-out in assay [12]: Insulin-like growth factor-binding protein 1 (IGFBP1), IGFBP1 (gene 3484)
The assay is described as follows: LTEA_HepaRG_IGFBP1: Life Technologies and Expression Analysis (LTEA) Assay for Insulin-like growth factor-binding protein 1 (IGFBP1) using HepaRG (AID 2283508). In short, it runs like this: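 Differentiated human HepaRG cells in serum-free induction medium were exposed in duplicate for 48 h to eight concentrations, top 100 uM with half-log dilutions, in 0.5% DMSO. Transcript levels came from qRT-PCR normalised to ACTB, GAPDH and POLR2A, fitted bidirectionally against DMSO.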

Read-out in assay [13]: Interleukin 6 (IL6), IL6 (gene 3569)
The assay is described as follows: LTEA_HepaRG_IL6: Life Technologies and Expression Analysis (LTEA) Assay for Interleukin 6 (IL6) using HepaRG (AID 2283509). In short, it runs like this: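 Differentiated human HepaRG cells, plated 48 h then switched to serum-free induction medium, were exposed in duplicate for 48 h to eight half-log concentrations up to 100 uM in 0.5% DMSO. IL6 mRNA measured by qRT-PCR, normalized to ACTB/GAPDH/POLR2A.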

Read-out in assay [14]: Interleukin 6 Receptor (IL6R), IL6R (gene 3570)
The assay is described as follows: LTEA_HepaRG_IL6R: Life Technologies and Expression Analysis (LTEA) Assay for Interleukin 6 Receptor (IL6R) using HepaRG (AID 2283510).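 As to AC50: TaqMan qRT-PCR signal normalized to ACTB GAPDH and POLR2A housekeeping genes.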 In short, it runs like this:
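Differentiated HepaRG cells, plated 48 h, then exposed in duplicate for 48 h in serum-free induction medium to 8 half-log concentrations (top 100 uM, 0.5% DMSO). IL6R mRNA measured by TaqMan qRT-PCR, normalized to ACTB/GAPDH/POLR2A; bidirectional fit vs DMSO.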

Read-out in assay [15]: Potassium channel subfamily K member 1 (KCNK1), KCNK1 (gene 3775)
The assay is described as follows: LTEA_HepaRG_KCNK1: Life Technologies and Expression Analysis (LTEA) Assay for Potassium channel subfamily K member 1 (KCNK1) using HepaRG (AID 2283511). In short, it runs like this:
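Differentiated human HepaRG cells in serum-free induction medium were exposed in duplicate for 48 h to 8 half-log concentrations up to 100 uM in 0.5% DMSO. KCNK1 mRNA was measured by TaqMan qRT-PCR, normalized to ACTB, GAPDH and POLR2A, and fitted bidirectionally versus DMSO.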

Read-out in assay [16]: Keratin 19 (KRT19), KRT19 (gene 3880)
The assay is described as follows: LTEA_HepaRG_KRT19: Life Technologies and Expression Analysis (LTEA) Assay for Keratin 19 (KRT19) using HepaRG (AID 2283512). In short, it runs like this: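 Differentiated human HepaRG cells, plated 48 h, were exposed in duplicate for 48 h in serum-free induction medium to eight half-log concentrations up to 100 uM in 0.5% DMSO. KRT19 mRNA was quantified by qRT-PCR, normalized to ACTB, GAPDH and POLR2A, and fitted bidirectionally versus DMSO.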

Read-out in assay [17]: JUN Transcription Factor, JUN (gene 3725)
The assay is described as follows: LTEA_HepaRG_JUN: Life Technologies and Expression Analysis (LTEA) Assay for JUN Transcription Factor using HepaRG (AID 2283513). In short, it runs like this: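 HepaRG cells, 48 h post-plating, exposed 48 h in serum-free induction medium to 8-point half-log series (top 100 uM, 0.5% DMSO), duplicate; mRNA by qRT-PCR (TaqMan, Fluidigm), normalized to ACTB/GAPDH/POLR2A; bidirectional fit vs DMSO.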

Read-out in assay [18]: Lipase C (LIPC), LIPC (gene 3990)
The assay is described as follows: LTEA_HepaRG_LIPC: Life Technologies and Expression Analysis (LTEA) Assay for Lipase C (LIPC) using HepaRG (AID 2283514). In short, it runs like this:
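Differentiated human HepaRG cells in serum-free induction medium were exposed in duplicate for 48 h to eight concentrations (top 100 uM, half-log steps, 0.5% DMSO). LIPC mRNA was quantified by TaqMan qRT-PCR, normalized to ACTB, GAPDH and POLR2A, with bidirectional fitting versus DMSO.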

Read-out in assay [19]: Lipoprotein lipase (LPL), LPL (gene 4023)
The assay is described as follows: LTEA_HepaRG_LPL: Life Technologies and Expression Analysis (LTEA) Assay for Lipoprotein lipase (LPL) using HepaRG (AID 2283515). In short, it runs like this:
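Differentiated human HepaRG cells in serum-free induction medium were exposed in duplicate for 48 h to eight half-log concentrations (top 100 uM) in 0.5% DMSO. LPL mRNA was quantified by TaqMan qRT-PCR, normalized to ACTB, GAPDH and POLR2A.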

Read-out in assay [20]: Glutathione S-transferase M3 (GSTM3), GSTM3 (gene 2947)
The assay is described as follows: LTEA_HepaRG_GSTM3: Life Technologies and Expression Analysis (LTEA) Assay for Glutathione S-transferase M3 (GSTM3) using HepaRG (AID 2283501). In short, it runs like this:
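Differentiated HepaRG cells in serum-free induction medium were exposed in duplicate for 48 h to 8 half-log concentrations up to 100 uM in 0.5% DMSO. GSTM3 mRNA was measured by TaqMan qRT-PCR, normalized to ACTB/GAPDH/POLR2A, and fitted bidirectionally versus DMSO.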

Hypoxia-inducible factor 1-alpha (Homo sapiens), sequence (Q16665 whole entry, looked up): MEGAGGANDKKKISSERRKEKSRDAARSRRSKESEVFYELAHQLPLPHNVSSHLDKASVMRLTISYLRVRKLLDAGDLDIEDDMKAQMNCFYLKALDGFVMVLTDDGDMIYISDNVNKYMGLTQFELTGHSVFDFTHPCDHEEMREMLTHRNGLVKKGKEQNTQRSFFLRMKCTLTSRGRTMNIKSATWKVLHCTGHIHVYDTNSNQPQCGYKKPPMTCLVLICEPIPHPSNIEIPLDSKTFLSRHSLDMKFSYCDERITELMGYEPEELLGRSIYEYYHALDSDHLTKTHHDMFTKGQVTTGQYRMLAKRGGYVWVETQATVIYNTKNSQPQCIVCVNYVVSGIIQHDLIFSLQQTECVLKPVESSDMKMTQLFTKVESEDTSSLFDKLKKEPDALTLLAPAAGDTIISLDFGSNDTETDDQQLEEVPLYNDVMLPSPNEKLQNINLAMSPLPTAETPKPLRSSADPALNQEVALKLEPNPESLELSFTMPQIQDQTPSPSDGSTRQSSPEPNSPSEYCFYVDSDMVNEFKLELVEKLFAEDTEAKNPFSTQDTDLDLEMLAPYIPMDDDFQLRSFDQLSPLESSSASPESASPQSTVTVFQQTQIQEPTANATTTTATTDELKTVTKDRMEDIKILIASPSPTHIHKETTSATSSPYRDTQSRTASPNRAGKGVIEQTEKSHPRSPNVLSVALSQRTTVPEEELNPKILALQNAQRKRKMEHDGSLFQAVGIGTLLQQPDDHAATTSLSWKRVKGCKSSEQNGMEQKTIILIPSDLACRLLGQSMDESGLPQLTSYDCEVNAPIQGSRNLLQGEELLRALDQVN

Take `CCOP(=S)(OCC)OC(Cl)C(Cl)(Cl)Cl` (centres undefined): the compound was called inactive in [1], in assay [2], in [3], in [4], in assay [5] and in assay [6]. For the same compound, the compound was classed as inactive in assay [7], in [8], in [9], in assay [10], in assay [11] and in [12]. Further, the result in [13], in assay [14], in assay [15], in [16], in [17] and in assay [18] was inactive. Further, the result in assay [19] was inactive.

The term AC50 denotes the midpoint of the concentration-response curve, whichever way the signal moves. For the compound `N#CSCSC#N`, the AC50 in assay [1] is 50 µM (active); in assay [2], 76.2 µM (active); in assay [5], 80.6 µM (active); in assay [8], 82.1 µM (active); in assay [14], 68.4 µM (active); in assay [16] it was 90.1 µM (active). In addition, in [19], the AC50 is 78.1 µM (active). For the same compound, the call in assay [3], in assay [4], in assay [6], in assay [7], in assay [9] and in assay [10] was inactive. Further, the call in assay [11], in assay [12], in [13], in assay [15] and in assay [17] was inactive.

For `CC1(C(=O)Nc2ccc(O)c(Cl)c2Cl)CCCCC1`, the call in assay [1], in assay [2], in assay [3], in [4], in assay [5] and in [6] was inactive. Besides, the compound was classed as inactive in [7], in assay [8], in assay [9], in assay [10], in [11] and in assay [12]. The call in [13], in assay [14], in assay [15], in assay [16], in assay [17] and in assay [19] was inactive.

Regarding `CC(C1CC1)C(O)(Cn1cncn1)c1ccc(Cl)cc1` (centres undefined), the AC50 in [1] was 18.8 µM (active); in [2], 76.7 µM (active); in [8], 83.6 µM (active); in [10], 37 µM (active). The compound was called inactive in [3], in assay [4], in assay [5], in assay [20], in assay [6] and in [7]. Also, the compound was classed as inactive in assay [9], in assay [11], in assay [12], in assay [13], in assay [14] and in assay [15]. Moreover, the compound was called inactive in assay [16], in assay [17] and in assay [19].
